# Records with an inconclusive call do not appear. Entries that show only a call come without a potency. Active and inactive are the calls of the source. Calls follow the shape of the dose curve; as a rule, active = well fitted cell-killing curve with a large enough effect; inconclusive = small, poorly fitted or top-dose-only effect; inactive = flat fitted curve, though single readings scatter.
# Test: Cell Viability - LYMP2-018 (AID 985);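 also: compound exposure lasted 24 hr at 37 °C; nearly all actives have a fitted effect of over 50% in size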
# Details: LYMP2-018 lymphoblastoid cells, viability (qHTS); series mostly up to 92.2 µM
# Text: NIH Chemical Genomics Center [NCGC]
# NIH Molecular Libraries Screening Centers Network [MLSCN]
# National Institutes of Environmental Health Sciences [NIEHS]
# National Toxicology Program [NTP]
# We have developed a 1536-well cell-based assay for quantitative high throughput screening (qHTS) against a number of cell lines to determine in vitro cytotoxicity of small molecules. This particular assay uses a human lymphoblastoid cell line (LYMP2-018) purchased from Coriell Institute for Medical Research.
# NCGC Assay Protocol Summary:
# The CellTiter-Glo luminescent cell viability assay (Promega) is a homogeneous method to measure the number of viable cells in culture. The end point readout of this assay is based on quantitation of intracellular ATP, an indicator of metabolic activity, using the luciferase reaction. Luciferase catalyzes the oxidation of beetle Luciferin to oxyluciferin and light in the presence of ATP. The luminescent signal is proportional to amount of ATP present.
# Using the CellTiter-Glo luminescent cell viability assay, the amount of cellular ATP was measured in the lymphoblastoid cell line with complete culture medium following compound treatment for 24 hours. The assay was performed in opaque white Kalypsys 1536-well plates. In the screen, tetraoctylammonium bromide was used as positive control. Library compounds were measured for their ability to cause acute toxicity in the cell line, as reflected by a decrease in intracellular ATP levels, in a concentration-dependent manner. […] AC50 values were determined from concentration-response data modeled with the standard Hill equation.
# qHTS protocol for CellTiter Glo lymphoblastoid cellular assay
# [Step] [Parameter] [Value] [Description]
# 1. Reagent; 5 uL; 2500 lymphoblastoid cells/well
# 2. Time; 5 hr; 37 C incubation
# 4. Controls; 23 nL; Tetraoctylammonium bromide 6.4pM to 92 uM
# 5. Time; 24 hr; 37 C incubation
# 6. Reagent; 5 uL; CellTiter Glo reagent
# 7. Time; 30 min; Room Temperature
# 8. Detection; Luminescence; Viewlux plate reader
# Keywords: cell viability, cytotoxicity, lymphoblastoid cell line, luminescence, NTPHTS, NTPHTS_NCGC, NIEHS, DSSTox, MLSMR, MLSCN, NIH Roadmap, qHTS, NCGC
# Potency is read from the fitted curve at half-maximal effect.
row,Structure (SMILES),Potency
1,CCCCC(CC)COC(=O)c1ccccc1C(=O)O (centres undefined),inactive
2,C1=CC2C3C=CC(C3)C2C1 (centres undefined),inactive
3,O=C(NO)c1ccccc1,inactive
4,Nc1cccc2c(N)cccc12,inactive
5,CCCC(=O)c1cc(O)c(O)cc1O,inactive
6,O=C(c1ccccc1)c1ccccc1,inactive
7,Oc1ccccc1,inactive
8,CCCCCCCCCCCCCCCC[n+]1ccccc1,12.6 µM (active)
9,OCc1c[nH]c2ccccc12,inactive
10,Cc1cc(C(C)(C)C)c(O)c(C(C)(C)C)c1,inactive
11,Nc1c2ccccc2nc2ccccc12,12.6 µM (active)
12,CC(C)C(C)(C)C(C)(C)C(C)(C)S,inactive
13,Cc1ccc(O)cc1,inactive
14,Brc1ccccc1-c1ccccc1,inactive
15,Nc1ccc(O)cc1,39.8 µM (active)
16,COc1cc(C=O)ccc1O,inactive
17,c1ccc2occc2c1,inactive
18,O=C(Oc1ccccc1)c1ccccc1O,inactive
19,CC(C)(c1ccc(O)cc1)c1ccc(O)cc1,inactive
